The values that follow come from PubChem BioAssay (NCATS).

Results filed as inconclusive are left out. Values without a mark were called inactive. The source made the active and inactive calls. Unless noted, calls come from the whole dose curve; as a rule, active = well fitted curve in the direction sought with a large enough effect; inconclusive = small, poorly fitted or top-dose-only effect, or another doubt; inactive = no such curve, though single readings can be large; an effect the other way counts as inactive or inconclusive.

Test [1] in a line: SDT Cancer Cell Toxicity qHTS against the NCATS CANVASS Library (AID 1347365). An outline of the steps:
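Dispense 500 SDT cells per well; pin-transfer compounds; incubate 72 hr at 37C, 5% CO2, 95% RH; add CellTiterGlo and read luminescence.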
In general terms: Quantitative high-throughput screening tests each substance at several concentrations.

Test [2] can be described thus: G06 Cancer Cell Toxicity qHTS against the NCATS CANVASS Library (AID 1347368). The method in brief:
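Cytotoxicity toward canine glioma G06 cells is scored from cellular ATP via luminescence after 72 hr compound exposure at 500 cells/well.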

Test [3] in a line: qHTS for Hypoxia signaling pathway (HIF-1) antagonists against the NCATS CANVASS Library (AID 1347374). The method in brief: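 HRE-bla ME-180 cells (2,000/well, 0.5% dialyzed FBS) were pre-incubated 5 h, then given an 11-point compound series plus CoCl2 (60 uM solution as added) for 17 h at 37C. CCF4 β-lactamase read (ex 405, em 460/530 nm) after 2 h at RT.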
Test [4] can be described thus: qHTS for Hypoxia signaling pathway (HIF-1) agonists against the NCATS CANVASS Library (AID 1347375). The method in brief:
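Inducers of HIF-1 signaling were detected in ME-180 cells bearing an HRE-driven beta-lactamase reporter after 17 h compound exposure. Activity came from CCF4-AM FRET emission ratio (460/530 nm) in qHTS format.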

Test [5] is described as follows: qHTS for Inflammasome Signaling Inhibitors: IL-1-beta AlphaLISA screen against the NCATS CANVASS Library (AID 1347379). The method in brief: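 Human THP-1 cells were pretreated 1 hr at 37 °C with compounds (up to 57.5 uM final), then stimulated with LPS (250 ng/mL final) and ATP (1.25 mM final). Secreted IL-1B was read by AlphaLISA after 16 hr.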
Test [6] can be described thus: qHTS for activators of Nrf2/ARE signaling pathway screened against the NCATS CANVASS Library (AID 1347391). The method in brief:
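Cells carrying an ARE-driven beta-lactamase reporter (HepG2 background) are dosed for 16 h, then stained with CCF4. Cell viability in the same wells is measured by CellTiter-Glo luminescence.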

Test [7] in a line: qHTS for inhibitors of ER calcium dysfunction: SERCaMP assay screened against the NCATS CANVASS Library (AID 1347393). The method in brief:
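Thapsigargin-induced ER calcium depletion drives GLuc-SERCaMP secretion from SH-SY5Y cells; compounds given 16 h beforehand were scored by lowered coelenterazine luminescence after 4 h challenge.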

Test [8] is described as follows: qHTS for inhibitors of Rabies Virus screened against the NCATS CANVASS Library (AID 1347402; calls by dose curve).
In test [9] the target is Cytochrome P450 1A2 (Homo sapiens) (UniProt P05177). Put plainly: p450-cyp1a2 (AID 410; calls by dose curve). The method in brief:
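Inhibition was calculated relative to 57 uM furafylline (full inhibition). The reaction used human CYP1A2 at 20nM with Luciferin-ME at its Km, 100uM, driven by an NADPH-regenerating system for 60 min at room temperature.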

A short description of test [10]: NFAT Signaling Pathway (AID 444; active = well fitted curve in either direction with a large enough effect, not every such curve was filed as active). The settings on record: Jurkat NFAT-bla M1, carbachol, beta-lactamase ratio, 5 h. An outline of the steps:
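Read-out: CCF4 FRET ratio (460 nm/530 nm) after 1 h RT dye loading, used for %activity and AC50 from titration series. Cells: Jurkat NFAT-β-lactamase/M1 line, treated with compound plus 1 uM carbachol for 5 h, 37 °C.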

The target in test [11] is Cytochrome P450 3A4 (Homo sapiens) (UniProt P08684). As to the kind of experiment: qHTS Assay for Inhibitors and Substrates of Cytochrome P450 3A4 (AID 884). An outline of the steps: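 20 nM human CYP3A4 with 25 uM Luciferin-PPXE (at KM) in 200 mM KPO4, preincubated 10 min with compound; NADPH regeneration started a 60 min RT reaction. Luciferin detected by luminescence, normalized to 57 uM ketoconazole as full inhibition.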

For test [12], the target named is Cytochrome P450 2D6 (Homo sapiens) (UniProt P10635). As to the kind of experiment: qHTS Assay for Inhibitors and Substrates of Cytochrome P450 2D6 (AID 891). An outline of the steps:
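Human CYP2D6 (5 nM) with 30 uM Luciferin-ME EGE (at Km) in 100 mM KPO4, compound preincubated 10 min, then NADPH regeneration system for 60 min at room temperature. Luciferin read by luminescence; normalized to 1.43 uM quinidine.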

The nature of test [13]: qHTS for inhibitors of Wild type Zika virus screened against the NCATS CANVASS Library (AID 1347396). An outline of the steps: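 Vero 766 (African green monkey) cells, 1000 per well, attached overnight, then compounds were added in an 11-point series before wild-type Zika virus infection. After 72 h at 37C, cell viability was read as CellTiter Glo luminescence.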
Test [14] is described as follows: qHTS for Antimalaria activity screened against the NCATS CANVASS Library (AID 1347380). The method in brief: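 Growth inhibition of asexual erythrocytic P. falciparum Dd2 was quantified by SYBR Green DNA staining. Cultures grew 72 h with compound (11-point series) in hypoxic gas at 37C; lysis and staining lasted 18 h.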
Test [15] can be described thus: qHTS for Inhibitors of Plasmodium falciparum (DD2) proliferation (AID 504314). An outline of the steps: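 Erythrocytes infected with P. falciparum Dd2 (0.3% parasitemia, 2.5% hematocrit) exposed to compound 72 h at 37C, 5% CO2. Parasite DNA quantified by SYBR Green fluorescence after saponin/Triton lysis overnight; normalized to 0.29 uM artemisinin and DMSO.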
A short description of test [16]: qHTS for Inhibitors of Plasmodium falciparum (7G8) proliferation (AID 504316). An outline of the steps:
(§1)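 Erythrocytes infected with P. falciparum line (0.3% parasitemia, 2.5% hematocrit final) incubated with compounds 72 h at 37 °C, 5% CO2; SYBR Green lysis buffer added, fluorescence read next day. Normalized to 0.29 uM artemisinin and DMSO.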

Test [17] in a line: qHTS for Inhibitors of Plasmodium falciparum (HB3) proliferation (AID 504318). An outline of the steps: as §1
Test [18] can be described thus: qHTS for Inhibitors of Plasmodium falciparum (CP250) proliferation (AID 504320). The method in brief: as §1
The nature of test [19]: qHTS for Inhibitors of Plasmodium falciparum (GB4) proliferation (AID 504315). The method in brief: as §1

Sequence of Cytochrome P450 1A2 (Homo sapiens) (P05177 whole entry, looked up): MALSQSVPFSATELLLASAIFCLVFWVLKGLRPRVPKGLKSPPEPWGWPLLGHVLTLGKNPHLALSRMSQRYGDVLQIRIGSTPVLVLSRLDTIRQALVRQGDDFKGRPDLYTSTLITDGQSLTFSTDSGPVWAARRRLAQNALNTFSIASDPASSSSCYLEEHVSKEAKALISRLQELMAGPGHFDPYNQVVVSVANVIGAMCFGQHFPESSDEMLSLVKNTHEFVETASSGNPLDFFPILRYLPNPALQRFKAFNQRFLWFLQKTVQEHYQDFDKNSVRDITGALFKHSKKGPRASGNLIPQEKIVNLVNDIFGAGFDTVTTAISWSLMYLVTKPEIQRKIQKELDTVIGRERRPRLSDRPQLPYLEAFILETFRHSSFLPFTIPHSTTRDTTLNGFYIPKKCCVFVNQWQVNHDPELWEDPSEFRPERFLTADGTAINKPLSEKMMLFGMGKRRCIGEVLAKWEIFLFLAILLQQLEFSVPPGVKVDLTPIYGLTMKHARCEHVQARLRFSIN
Sequence of Cytochrome P450 2D6 (Homo sapiens) (P10635 whole entry, looked up): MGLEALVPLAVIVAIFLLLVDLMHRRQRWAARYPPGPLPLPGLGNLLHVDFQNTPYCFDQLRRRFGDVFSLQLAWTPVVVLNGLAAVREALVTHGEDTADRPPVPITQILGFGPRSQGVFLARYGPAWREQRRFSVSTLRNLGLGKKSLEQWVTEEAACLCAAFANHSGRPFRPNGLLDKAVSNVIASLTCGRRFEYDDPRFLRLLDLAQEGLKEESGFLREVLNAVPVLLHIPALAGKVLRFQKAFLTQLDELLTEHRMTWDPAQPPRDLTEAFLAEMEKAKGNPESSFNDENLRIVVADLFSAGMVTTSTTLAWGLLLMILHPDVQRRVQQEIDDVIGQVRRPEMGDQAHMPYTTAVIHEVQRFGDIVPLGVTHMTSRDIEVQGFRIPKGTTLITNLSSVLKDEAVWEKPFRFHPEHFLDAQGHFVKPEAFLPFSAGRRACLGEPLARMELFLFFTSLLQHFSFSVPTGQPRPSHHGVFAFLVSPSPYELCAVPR
Sequence of Cytochrome P450 3A4 (Homo sapiens) (P08684 whole entry, looked up): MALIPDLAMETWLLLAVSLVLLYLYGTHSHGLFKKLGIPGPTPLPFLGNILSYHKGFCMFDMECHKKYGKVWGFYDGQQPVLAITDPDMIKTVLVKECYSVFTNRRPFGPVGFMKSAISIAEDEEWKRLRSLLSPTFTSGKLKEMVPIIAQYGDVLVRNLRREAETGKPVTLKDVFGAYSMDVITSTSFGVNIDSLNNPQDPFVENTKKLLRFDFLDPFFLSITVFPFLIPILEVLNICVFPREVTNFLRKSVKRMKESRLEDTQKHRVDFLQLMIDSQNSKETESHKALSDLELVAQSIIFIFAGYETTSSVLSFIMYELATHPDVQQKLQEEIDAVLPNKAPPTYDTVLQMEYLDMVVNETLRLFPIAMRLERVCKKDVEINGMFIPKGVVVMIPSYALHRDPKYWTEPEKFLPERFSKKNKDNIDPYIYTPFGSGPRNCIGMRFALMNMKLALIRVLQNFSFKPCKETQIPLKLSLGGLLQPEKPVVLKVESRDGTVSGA

With `CCN1C[C@]2(C)CC[C@@H](O)[C@]34C1[C@H](C[C@H]23)C12CCC(CC14)[C@](O)(CO)[C@H]2O` (stereo partly drawn), the Potency entry in test [1], in test [2], in [3], in test [4], in test [5] and in test [6] was “inactive” each time. Also, in [7], the Potency result is “inactive”. Also, the compound was called inactive in test [8].
As to `CP(=O)(O)CCCN`, in [9], the Potency entry was “inactive”. Further, the activity change, negative = inhibition in [10] (at 38 µM (top of the series)) was 0.206%.
For `CN1C(=O)CCS(=O)(=O)[C@H]1c1ccc(Cl)cc1`, the Potency result in [9], in test [11] and in test [12] was “inactive” in each case. The activity change, negative = inhibition in test [10] (at 38 µM (top of the series)) was 2.77%.
For `N[C@@H](CCP(=O)(O)O)C(=O)O`, the activity change, negative = inhibition in test [10] (at 7.69 µM (top of the series)) is 3.73%.
As for `CNCCc1ccccc1`, the Potency in [1] was 0.0469 µM (active). The Potency entry in test [3], in [4], in [5], in [6], in [7] and in [13] was “inactive” each time. The compound was called inactive in test [8].
Turning to `COC(=O)C1=C2Nc3ccccc3[C@@]23CCN2CC(C(C)=O)C1C[C@H]23` (stereo partly drawn), the Potency result in test [1], in test [2], in [3], in test [4], in test [5] and in test [6] was “inactive” in each case. In addition, in test [13], the Potency result is “inactive”. Further, the Potency in [7] was 17.2 µM (active). The call in test [8] was inactive.
For `CO[C@H](c1ccccc1)[C@H]1NC(=O)C(C)NC(=O)C(C[C@@H](C)CO)N(C)C(=O)[C@@H](C(O)c2cn(C(C)(C)C3CO3)c3ccccc23)NC(=O)C(C(C)C=C(C)C)NC(=O)C(CC(C)C)N(C)C(=O)C(C(C)C)NC1=O` (stereo partly drawn), the Potency entry in test [3], in test [4], in [6] and in [13] was “inactive” in each case. Further, the Potency in test [14] is 0.292 µM (active). Further, in [8], the outcome was inactive.
With `CCCC[C@@H]1CC[C@H]2CCCC(CCC)N12` (stereo partly drawn), the Potency result in test [1], in [2], in [3], in [4], in test [5] and in test [6] was “inactive” each time. The Potency result in test [13] was “inactive”. The call in test [8] was inactive.
As for `CCCCC[C@@H]1OC(=O)[C@@H](C)N(C)C(=O)[C@H](CCCCC)OC(=O)C(C)N(C)C(=O)[C@H](CCCCC)OC(=O)[C@@H](C)N(C)C(=O)[C@H](CCCCC)OC(=O)C(C)N(C)C1=O` (stereo partly drawn), the Potency in test [1] is 16.6 µM (active); in test [2] it was 18.7 µM (active); in test [3], 11.8 µM (active); in test [13] it was 11.7 µM (active). In addition, the Potency entry in test [4] and in [6] was “inactive” throughout.
As to `CNCCc1ccc(O)cc1`, the Potency result in [1], in test [2], in [3], in test [4], in test [5] and in [6] was “inactive” in each case. The Potency result in test [7] and in test [13] was “inactive” in each case. For the same compound, the call in test [8] was inactive.
For `CC=C1CN(C=O)[C@H]2C[C@@H]1[C@@H](C(=O)OC)[C@@]13CCOC21Nc1ccccc13` (stereo partly drawn), the Potency result in test [1], in [2], in test [4], in test [5] and in test [13] was “inactive” each time. Also, in [8], the outcome was inactive.
Consider `CNCCc1c[nH]c2ccccc12`, for which the activity change, negative = inhibition in test [10] (at 17.2 µM (top of the series)) was -6.51%. Moreover, the Potency entry in [2], in test [3], in test [4], in [5], in test [14] and in test [6] was “inactive” throughout. Also, the Potency result in test [7] and in test [13] was “inactive” each time. Moreover, the result in test [8] was inactive.
As to `O=C(c1ccccc1O)c1[nH]c(Cl)c(Cl)c1-n1c(C(=O)c2ccccc2O)cc(Cl)c1Cl`, the Potency was 2.35 µM (active) in [1]; 5.9 µM (active) in test [2]; 1.18 µM (active) in [3]; 15.3 µM (active) in test [5]; 0.472 µM (active) in [14]. For the same compound, the Potency entry in test [6] and in test [7] was “inactive” throughout.
Turning to `CCOC(=O)[C@@]12[C@@H]3[C@@H](CCN3C(=O)N[C@H]1c1ccccc1)C2(C)C`, the result in test [15], in test [16] and in [18] was inactive. Moreover, in [17], the Potency result was “inactive”.
Turning to `COC(=O)C1=C2CCO[C@@H]2[C@H]2[C@@H](C)[C@H](OC)c3ccccc3[C@H]12`, the compound was called inactive in test [15], in test [19], in [16] and in test [18]. In addition, in test [17], the Potency result is “inactive”.
